Each structure is given as a SMILES string. Records with an inconclusive call do not appear. A call without a number means that no potency is given here. Unmarked numbers belong to inactive results. Active and inactive are the calls of the source. The call rests on the fitted dose curve; in most records, active means well fitted activation curve with a large enough effect; inconclusive means small, poorly fitted or top-dose-only effect; inactive means flat fitted curve, though single readings scatter.

This assay can be described thus: Primary redox qHTS assay for identification of artifact compounds. (AID 1845223). Particulars: Amplex Red/HRP redox cycling with DTT, fluorescence; series mostly up to 53.8 µM. A digest of the protocol: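 Amplex Red (25 uM) and HRP (250 mU/mL) in HBSS, with compounds for 15 min, then 250 uM DTT for 30 min, room temperature, dark. Fluorescence 525/598 nm read; normalized to DMSO and 10 uM DA3003; Hill fit.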
(Quantitative high-throughput screening tests each substance at several concentrations.)
On to `O=C(O)CC1CCC(c2ccc(NC(=O)c3nnc(Nc4ccc(F)c(F)c4)o3)cc2)CC1` (stereo not given), for which the Potency entry was “inactive”.
On the same count and under the same terms, next, `COC(=O)C(CC1(O)c2ccccc2N2C(=O)C(C)(C)N(O)C21)n1cnc2ccccc2c1=O` (stereo not given): “inactive”; `CC(C)=CCC/C(C)=C/CO[C@@H]1O[C@H](CO[C@@H]2OC[C@](O)(CO)[C@H]2O)[C@@H](O)[C@H](O)[C@H]1O`: “inactive”; `C/C(=C\CO)CC/C=C(\C)C(=O)O[C@@H]1O[C@H](CO)[C@@H](O)[C@H](O)[C@H]1O`: “inactive”.
As for `COC(=O)[C@H](Cc1ccc([N+](=O)[O-])cc1)NC(=O)c1cccc2ccccc12`, the Potency result was “inactive”.
The same measure, in the same setting: next, `COC(=O)C1(C)CCCC2(C)c3ccc(C(C)C)cc3C(O)C(O)C12` (stereo not given): “inactive”.
For `O=C(/C=C/c1ccc(O)cc1)OC[C@@]1(O)C=C[C@@H]2C(C(=O)O)=CO[C@@H](O[C@@H]3O[C@H](CO)[C@@H](O)[C@H](O)[C@H]3O)[C@@H]21`, the Potency entry was “inactive”.
As to `C[C@@H]1O[C@@H](O[C@H]2[C@@H]3C=CO[C@@H](O[C@@H]4O[C@H](CO)[C@@H](O)[C@H](O)[C@H]4O)[C@@H]3[C@@]3(CO)O[C@@H]23)[C@H](O)[C@H](OC(=O)/C=C/c2ccc(O)cc2)[C@H]1OC(=O)/C=C/c1ccc(O)cc1`, the Potency entry is “inactive”.
Regarding `COC(=O)/C=C/c1ccc(O[C@@H]2O[C@H](CO)[C@@H](O)[C@H](O)[C@H]2O)cc1`, the Potency entry was “inactive”.
In the case of `C=C1C2(C)CC3C4(C)C=CC(=O)OC(C)(C)C4CCC3(C)C1(C(=O)OC)C(=O)C(C)(O)C2=O` (stereo not given), the Potency result was “inactive”.
Same read-out and setting: next, `COC(=O)[C@]1(Cc2ccc(O)c(CC=C(C)C)c2)OC(=O)C(O)=C1c1ccc(O)cc1`: “inactive”; `C=C(C)C1Cc2c(ccc3c2OCC(c2ccc(O)cc2O)C3)O1` (stereo not given): “inactive”; `CC1(C)C[C@H](O)C[C@@]2(C)[C@H]1[C@H](O)C=C1COC(=O)[C@@]12O`: “inactive”.
On the same count and under the same terms, for `CC(O)C(O)/C=C/C=C/C(=O)O[C@@H]1C=C(C(=O)O)[C@](O)(CO)[C@@]2(C)CCCC(C)(C)[C@H]12` (stereo not given in full) the value was “inactive”.
On the same count and under the same terms, for `COc1cccc(C(=O)NCCNc2nc3cc(C)cc(C)c3cc2C#N)c1` the value was “inactive”.
`CC1=CC(=O)CC(C)(C)[C@@]1(O)/C=C/C(C)O[C@@H]1O[C@H](CO)[C@@H](O)[C@H](O)[C@H]1O` (stereo not given in full): the Potency result is “inactive”.
Still for that read-out and setting: for `O=C(COCC(=O)N1CCN(C(c2ccccc2)c2ccccc2)CC1)Nc1ccc(Cl)cc1C(=O)O` the value was “inactive”; for `C/C=C/C=C/C=C/C(=O)O[C@@H]1C=C(CO)[C@](O)(CO)[C@@]2(C)CCCC(C)(C)[C@H]12`, “inactive”; for `O=C(O)Cc1cn([C@@H]2OC[C@@H](O[C@@H]3O[C@H](CO)[C@@H](O)[C@H](O)[C@H]3O)[C@H](O)[C@H]2O[C@@H]2O[C@H](CO)[C@@H](O)[C@H](O)[C@H]2O)c2ccccc12`, “inactive”.
In the case of `NC[C@@H]1O[C@@H](O[C@@H]2[C@@H](O[C@@H]3O[C@H](CO)[C@@H](O)[C@H]3O)[C@H](O)[C@@H](N)C[C@H]2N)[C@@H](N)[C@H](O)[C@H]1O`, the redox activity (% of DA3003) was -8.2% [at 11.5 µM].

Source of the values: PubChem BioAssay (NCATS).
